Our source for the outcome and AC50 values is PubChem BioAssay (EPA / NIEHS).

Inconclusive results are not listed. Active and inactive are the calls of the source. The calls were made as follows: active = hit-call score of the fitted dose curve at least 0.9, where 1 is the maximum; inconclusive = response in the unintended direction; inactive = score below 0.9.

This assay concerns NCBI gene 100848466. Kind of assay: NVS_NR_bPR: NovaScreen (NVS) Nuclear Receptor Binding Assay for bovine Progextron Receptor (PR) (AID 2283343).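 As to AC50: actives lower bound radioligand signal below DMSO meaning displacement of the label.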 The method, then: NVS_NR_bPR is a biochemical, single-readout assay that uses extracted gene-proteins from Bovine uterine membranes in a tissue-based cell-free assay. Measurements were taken 18 hours after chemical dosing in a 96-well plate.NVS_NR_bPR is one of one assay component(s) measured or calculated from the NVS_NR_bPR assay. It is designed to make measurements of radioligand binding, a form of binding reporter, as detected with scintillation counting signals by Lysate-based radiodetection technology.Data from the assay component NVS_NR_bPR was analyzed into 1 assay endpoint. This assay endpoint, NVS_NR_bPR, was analyzed in the positive analysis fitting direction relative to DMSO as the negative control and baseline of activity. Using a type of binding reporter, loss-of-signal activity can be used to understand changes in the binding as they relate to the gene PGR. Furthermore, this assay endpoint can be referred to as a primary readout, because the performed assay has only produced 1 assay endpoint. To generalize the intended target to other relatable targets, this assay endpoint is annotated to the nuclear receptor intended target family, where the subfamily is steroidal.
Binding assays used specific radioligands (tritiated, iodinated) with non-radioactive competitive displacement ligands in agonist or antagonist protocols (as indicated) and various reference compounds and inhibitors to titrate specific binding to receptors and transporters. Most enzyme assays (CYPs, kinases, phosphatases, proteases, HDACs) used recombinant protein and specific substrates (fluorescence mostly, some colorimetric and radioactive) and inhibitors, followed by a biochemical separation of substrate and product. All assays for the biochemical HTS were initially run in duplicate at a single concentration (10 uM for CYP450 assays and 25 uM for all others). […] Each assay was run with positive and negative controls, and concurrent controls on every plate. The follow-up (secondary) screen tested active chemical-pairs in concentration series, as well as a few additional assays not tested in the primary screen, some selected negative inactives, and several cases re-run in the concentration series for confirmatory purposes.
For the compound `O=C1C2CC=CCC2C(=O)N1SC(Cl)(Cl)Cl` (configuration not stated), the compound was called inactive.

By AC50 is commonly meant the concentration at which the activity in the assay is half-maximal. On to `CC(C)=CC1C(C(=O)OCc2coc(Cc3ccccc3)c2)C1(C)C` (configuration not stated), for which the AC50 is 25 µM (active).

Take `CCCCC(C#N)(Cn1cncn1)c1ccc(Cl)cc1` (configuration not stated): the call was inactive.

As for `CC(C)(C)C(=O)C(Oc1ccc(Cl)cc1)n1cncn1` (configuration not stated), the compound was classed as inactive.

In the case of `N#Cc1c[nH]cc1-c1cccc2c1OC(F)(F)O2`, the call was inactive.

Take `CC1(C)C(C=C(Cl)Cl)C1C(=O)OC(C#N)c1cccc(Oc2ccccc2)c1` (configuration not stated): the compound was classed as inactive.

Regarding `CCN(CC)c1nc(C)cc(OP(=S)(OC)OC)n1`, the AC50 is 18.5 µM (active).

On to `CCCCC(O)(Cn1cncn1)c1ccc(Cl)cc1Cl` (configuration not stated), for which the AC50 is 7.24 µM (active).

As for `COCC(=O)N(c1c(C)cccc1C)C(C)C(=O)OC` (configuration not stated), the compound was called inactive.

As to `COC(=O)c1c(C(F)F)nc(C(F)(F)F)c(C2=NCCS2)c1CC(C)C`, the outcome was inactive.

In the case of `COP(=S)(OC)Oc1ccc([N+](=O)[O-])c(C)c1`, the AC50 is 14.8 µM (active).

For `N#Cc1c(Cl)cccc1Cl`, the outcome was inactive.
